Screening data from PubChem BioAssay.
Cav32 inh: human Cav3.2 channel inhibition, primary screen. O95180. Cav3.2-expressing cells, Fluo-4 calcium fluorescence FDSS; hits give low values. AID 449739. 4% of 100,000 active. B-score at 10 µM;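 active = single-dose well whose peak fluorescence ratio is a statistical outlier from its plate by either plate-standardised score or position-corrected B-score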
CYP2C19 act: cytochrome P450 2C19 (human) activation; P33261; recombinant CYP2C19, luciferin-H EGE luminescence; hits give high values; 0 = fully inhibited enzyme, 1 = untreated enzyme; activation factor at 5 µM; 96,000 tested, under 10 active; AID 1025;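 active = activation factor of at least 2 at 5 µM in the primary screen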;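 note: 0 = wells with 2.5 mM tranylcypromine and 1 = vehicle-only wells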
CYP2C9 activ: increases human cytochrome P450 2C9 activity. recombinant CYP2C9, luciferin-H conversion, luminescence; hits give high values; factor 1 = untreated enzyme, 0 = blocked. AID 1024. 1.4% of 96,000 active. P11712. activation factor at 5 µM;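 active = activation factor of 2 or more for CYP2C9 at a 5 µM dose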;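 note: 0 = sulfaphenazole-blocked wells and 1 = vehicle-only wells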
Target sequence (P11712 whole entry, looked up): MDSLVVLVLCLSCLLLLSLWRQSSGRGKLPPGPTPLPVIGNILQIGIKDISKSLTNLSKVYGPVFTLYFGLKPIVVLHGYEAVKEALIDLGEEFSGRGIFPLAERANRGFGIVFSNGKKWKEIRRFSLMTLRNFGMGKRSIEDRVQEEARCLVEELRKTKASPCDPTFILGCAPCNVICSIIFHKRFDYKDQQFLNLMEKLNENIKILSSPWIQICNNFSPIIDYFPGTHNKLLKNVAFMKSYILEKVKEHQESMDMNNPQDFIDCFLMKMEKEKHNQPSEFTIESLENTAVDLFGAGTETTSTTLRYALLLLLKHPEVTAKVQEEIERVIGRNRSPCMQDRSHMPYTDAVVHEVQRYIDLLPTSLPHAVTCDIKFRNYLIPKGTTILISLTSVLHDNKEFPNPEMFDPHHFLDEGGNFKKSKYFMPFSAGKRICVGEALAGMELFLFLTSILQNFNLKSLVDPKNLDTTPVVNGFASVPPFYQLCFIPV
CYP2C9 inh: blocks human cytochrome P450 2C9; P11712; CYP2C9 Supersomes, luciferin-H conversion, luminescence; inhibition, % at 5 µM; 20% of 96,000 active; AID 777;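 active = blocking of liver enzyme CYP2C9 beyond about 50% at 5 µM, limit read from the data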
CYP2C19 inh: blocks human cytochrome P450 2C19 | P33261 | CYP2C19 Supersomes, luciferin-H EGE luminescence, 30 min | inhibition, % at 5 µM | 21% of 96,000 active | AID 778;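 active = CYP2C19 inhibition above a set limit at 5 µM in the primary screen, cut at about 50% in these data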;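 note: plate controls were negative control wells for no effect and 2.5 mM tranylcypromine positive control for full effect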
Active calls of the source: *. An excerpt weighted towards active compounds, which were near 27% of everything screened.

Screening O=C(Nc1ccc(S(=O)(=O)Nc2nccs2)cc1)c1cc(-c2ccccc2Cl)nc2ccccc12 returned CYP2C19 act 0.8, CYP2C9 activ 0.5, CYP2C9 inh 51.9* and CYP2C19 inh 17.6.
O=C(CN1C(=O)CCSc2ccccc21)Nc1ccc(F)cc1 was read as Cav32 inh 0.455, CYP2C19 act 0.1, CYP2C9 activ 0.2, CYP2C9 inh 80.3* and CYP2C19 inh 94.6*.
`CCCc1nn(-c2cc(Cl)ccc2OC)c2c1C(=O)CCC2` gave Cav32 inh -0.0338, CYP2C19 act 0.4, CYP2C9 activ 0.6, CYP2C9 inh 41.8 and CYP2C19 inh 58.6*.
O=C(NCC1COc2ccccc2O1)C1C2C=CC3(CN(Cc4ccccc4Cl)C(=O)C13)O2 (stereo not drawn) was read as Cav32 inh -8.66*, CYP2C19 act 0.9, CYP2C9 activ 0.9, CYP2C9 inh 9.8 and CYP2C19 inh 10.5.
`Cc1c(C2OC(=O)C3(CCCCC3)C(=O)C2(C)C)c(=O)n(-c2ccccc2)n1C` (stereo not drawn) gave Cav32 inh -3.29, CYP2C19 act 0.7, CYP2C9 activ 0.9, CYP2C9 inh 5.4 and CYP2C19 inh 29.8.
C[C@H]1CCC[C@@]2(O[C@@H](CCO)C[C@@H](O)[C@@H]2O)O1 was read as Cav32 inh 1.02.
CN1C2CCC1/C(=C\c1ccccc1)C(=O)/C2=C\c1ccccc1 was read as Cav32 inh -0.34, CYP2C19 act 0.6, CYP2C9 activ 2.2*, CYP2C9 inh -124.2 and CYP2C19 inh 40.3.
Cc1sc2ncnc(N(C)Cc3ccco3)c2c1C was read as Cav32 inh -0.717, CYP2C19 act 0, CYP2C9 activ 0.2, CYP2C9 inh 78.4* and CYP2C19 inh 95.8*.
`COC(=O)c1ccc(/C=C/C(=O)c2ccc(OC)cc2)cc1` gave Cav32 inh 0.335, CYP2C19 act 0.5, CYP2C9 activ 0.1, CYP2C9 inh 90.9* and CYP2C19 inh 52.6*.
For O=C(NCc1ccccc1)c1ccc(-c2ccccc2F)o1 the results were Cav32 inh -4.23*, CYP2C19 act 0.4, CYP2C9 activ 0.5, CYP2C9 inh 47.7 and CYP2C19 inh 62.0*.
For CCC(C)NC(=O)C1CCN(S(=O)(=O)c2cccs2)CC1 (stereo not drawn) the results were Cav32 inh 0.272, CYP2C19 act 1, CYP2C9 activ 0.5, CYP2C9 inh 52.1* and CYP2C19 inh 4.8.
For Cc1ccc(C(=O)OCc2ccc3c(c2)OCO3)cc1S(=O)(=O)N1CCCCC1 the results were Cav32 inh -4.09*, CYP2C19 act 0.2, CYP2C9 activ 0, CYP2C9 inh 95.4* and CYP2C19 inh 78.7*.
For Cc1ccc(S(=O)(=O)Nc2nc(C)c(NC(=O)OCCCl)s2)cc1 the results were CYP2C19 act 1, CYP2C9 activ 0.1, CYP2C9 inh 89.0* and CYP2C19 inh 3.9.
`COCCn1nnnc1C(C(C)C)N(Cc1ccccc1)Cc1cc2cc(OC)ccc2[nH]c1=O` (stereo not drawn) gave Cav32 inh -3.97*, CYP2C19 act 0.2, CYP2C9 activ 0.2, CYP2C9 inh 83.7* and CYP2C19 inh 76.6*.
COc1ccccc1-c1cc(C(=O)NCc2ccco2)no1 was read as Cav32 inh -0.604, CYP2C19 act 0.9, CYP2C9 activ 1.9, CYP2C9 inh -88.7 and CYP2C19 inh 14.1.
For COc1ccnc(Oc2ccc(F)cc2)c1C(=O)N/C=N/OCc1ccc(F)cc1 the results were Cav32 inh -2.49, CYP2C19 act 0.4, CYP2C9 activ 0.7, CYP2C9 inh 28.2 and CYP2C19 inh 64.1*.
For CCOc1cc(C2/C(=C(\O)c3cc(C)ccc3C)C(=O)C(=O)N2CCN(C)C)ccc1O (stereo not drawn) the results were Cav32 inh 0.462, CYP2C19 act 1.1, CYP2C9 activ 1, CYP2C9 inh -4.6 and CYP2C19 inh -13.8.
`N#C/C(=C(/O)COC(=O)Cc1c[nH]c2ccccc12)c1nc2ccccc2[nH]1` gave Cav32 inh -7*, CYP2C19 act 0.9, CYP2C9 activ 0.2, CYP2C9 inh 82.2* and CYP2C19 inh 9.9.
`CC(=O)c1cc2c(cc1NS(=O)(=O)c1ccc3c(c1)OCCO3)OCO2` gave Cav32 inh -0.492, CYP2C19 act 0, CYP2C9 activ 1.7, CYP2C9 inh -71.0 and CYP2C19 inh 98.7*.
For O=C(Nc1nc(-c2ccccc2)cs1)c1ccc(Br)o1 the results were Cav32 inh -2.77, CYP2C19 act 0.8, CYP2C9 activ 0.6, CYP2C9 inh 37.3 and CYP2C19 inh 23.6.
For N#Cc1c(NC(=O)CSc2ncnc3sccc23)oc(-c2ccco2)c1-c1ccco1 the results were Cav32 inh -2.45, CYP2C19 act 0.7, CYP2C9 activ 0.2, CYP2C9 inh 83.6* and CYP2C19 inh 26.3.
For CC(C)NS(=O)(=O)c1ccc(CCC(=O)Nc2ccc3c(c2)OCO3)cc1 the results were Cav32 inh 1.17, CYP2C19 act 0.5, CYP2C9 activ 0.5, CYP2C9 inh 51.6* and CYP2C19 inh 47.8.
Screening COc1cc(C(=O)N2CCC(c3nc(-c4cccnc4)no3)CC2)cc(OC)c1OC returned Cav32 inh -0.204, CYP2C19 act 1.1, CYP2C9 activ 1.1, CYP2C9 inh -6.8 and CYP2C19 inh -12.1.
Screening O=C(Nc1ccccn1)C1COc2ccccc2O1 (stereo not drawn) returned Cav32 inh -0.0405.
Screening Cc1cc(C)n(-c2c(F)c(F)c(CO)c(F)c2F)n1 returned Cav32 inh 0.792, CYP2C19 act 1.1, CYP2C9 activ 1.1, CYP2C9 inh -13.0 and CYP2C19 inh -13.8.
`CCOC(=O)c1sc(NS(=O)(=O)c2ccc(NC(C)=O)cc2)nc1C` gave Cav32 inh 0.793, CYP2C19 act 0.8, CYP2C9 activ 0.6, CYP2C9 inh 44.8 and CYP2C19 inh 15.3.
CCOC(=O)N1CCN(C(=O)c2ccc3c(c2)NC(=O)C(N2CCOCC2)S3)CC1 (stereo not drawn) was read as CYP2C19 act 0.8, CYP2C9 activ 0.9, CYP2C9 inh 6.9 and CYP2C19 inh 15.2.
For CCOC(=O)c1c(C)oc2c1c(C(c1cccnc1)N1CCCCC1)c(O)c1ccccc12 (stereo not drawn) the results were Cav32 inh 1.51, CYP2C19 act 0.9, CYP2C9 activ 0.7, CYP2C9 inh 30.9 and CYP2C19 inh 5.1.
`CCN(Cc1nc2cc(OC)c(OC)cc2c(=O)[nH]1)C(=O)c1ccc(S(=O)(=O)N(C)C)cc1` gave Cav32 inh 1.75, CYP2C19 act 0.7, CYP2C9 activ 0.5, CYP2C9 inh 54.2* and CYP2C19 inh 30.1.
COCCCNC(=O)c1ccc(CS(=O)(=O)c2ccc(OC)cc2)o1 was read as Cav32 inh 0.566, CYP2C19 act 1.1, CYP2C9 activ 1, CYP2C9 inh 4.4 and CYP2C19 inh -10.9.
Screening Cc1ccc(S(=O)(=O)Cc2ccc(C(=O)NCc3ccc4c(c3)OCO4)o2)cc1 returned Cav32 inh -1.57, CYP2C19 act 0.2, CYP2C9 activ 0, CYP2C9 inh 98.2* and CYP2C19 inh 84.3*.
